{
  "source": "PubChem BioAssay AID463173",
  "about": "(ICCB-Longwood Screening Facility, Harvard Medical School, 2010)",
  "note": "About 4,300 (8.3%) of roughly 52,000 compounds were called active. The entries come from a sample that favours actives as a whole. Values without a mark were called inactive. Cut-off read from the data, not from the text of the source: active = survival mostly below about 52% (no sharp cut-off); inactive = mostly above about 56%.",
  "data": [
    {"system": "DeltatarO mutant", "assay": "growth inhibition of S. aureus wild type versus tarO mutant, primary screen, teichoic acid synthesis inhibitors, RN4220, OD600 (AID 463173)", "conditions": "OD600, 18 h, active compounds read low, screened at 18.75 µg/mL (by protocol)", "values": [
      {"smiles": "CCOC(=O)c1c(Oc2ccc(OC)cc2)nnc(-c2ccccc2)c1-c1ccccc1", "survival": "75%"},
      {"smiles": "Cc1ccc(S(=O)(=O)Nc2cc3c(cc2Cl)n(C)c(=O)c(=O)n3C)cc1", "survival": "83%"},
      {"smiles": "CCCCNC(=O)C1CCN(c2nc(OC)nc(OC)n2)CC1", "survival": "83%"},
      {"smiles": "Cc1nn(C(=O)c2ccccc2)c2c1C(=O)CC(C)(C)C2", "survival": "74%"},
      {"smiles": "Cc1nc(N)sc1C(C)(C)C", "survival": "86%"},
      {"smiles": "CCCNC(=O)Cn1nc(-c2ccc(C)cc2)c2cnc3ccc(CC)cc3c21", "survival": "37% (active)"},
      {"smiles": "Cc1ccc(NC(=O)N2CCN(c3cc(-c4noc(C)n4)ccc3C)CC2)c(F)c1", "survival": "-5% (active)"},
      {"smiles": "Cc1ccc(CNC(=O)CCCc2nnc3n(CC(C)C)c(=O)c4sccc4n23)cc1", "survival": "101%"},
      {"smiles": "COCCNC(=O)CN1C(=O)c2cccnc2Oc2ccc(Cl)cc21", "survival": "85%"},
      {"smiles": "CC(C)Oc1ccc(CN2CCc3nc(Nc4ccc5c(c4)OCCO5)ncc3C2)cc1", "survival": "77%"},
      {"smiles": "COc1cc(C)ccc1OCCCn1c(-c2ccc(Cl)cc2)nc2ccccc2c1=O", "survival": "62%"},
      {"smiles": "COc1ccc(Cn2c(SCC(=O)NCc3ccccc3)nc3ccccc32)cc1", "survival": "117%"},
      {"smiles": "COc1ccc(OC)c(NC(=O)c2cc3c(=O)n4cccc(C)c4nc3n2C)c1", "survival": "65%"},
      {"smiles": "COc1cc(/C=C/c2nc3cc(Cl)ccc3c(=O)n2-c2cccc(C(F)(F)F)c2)cc(OC)c1OC", "survival": "96%"},
      {"smiles": "CCOc1ccc(NC(=O)Cc2coc3ccc(C)cc23)cc1", "survival": "106%"},
      {"smiles": "CC(C)NS(=O)(=O)c1ccc(OCC(=O)N2CCN(c3cccc(Cl)c3)CC2)cc1", "survival": "95%"},
      {"smiles": "COc1ccc(C(=O)Nc2ccc(NC(=O)c3ccco3)cc2)cc1OC", "survival": "71%"},
      {"smiles": "CCCC(=O)Nc1cc(C)c(O)c(-c2nc3ncccc3o2)c1", "survival": "91%"},
      {"smiles": "COc1cc(C2CC(=O)N(Cc3ccc(F)cc3)c3ccccc3S2)cc(OC)c1OC", "note": "(stereo not given)", "survival": "75%"},
      {"smiles": "O=C(NC1CC(=O)N(c2ccc(Cl)cc2)C1)c1cc2ccccc2o1", "note": "(stereo not given)", "survival": "52% (active)"},
      {"smiles": "COc1ccc(CNS(=O)(=O)c2cnc(N)nc2)c(OC)c1", "survival": "83%"},
      {"smiles": "COc1ccc(-c2cc3ncc(C(=O)c4cc([N+](=O)[O-])ccc4O)cn3n2)cc1", "survival": "33% (active)"},
      {"smiles": "O=C(NCc1cccc(F)c1)c1ccc(NC(=O)c2nsc3ccccc23)cc1", "survival": "-2% (active)"},
      {"smiles": "COc1ccccc1-c1cc(C(F)(F)F)nc(S(=O)(=O)CCCC(=O)Nc2ccccc2F)n1", "survival": "70%"},
      {"smiles": "COc1ccc(CCNS(=O)(=O)c2c(C)nc3sccn3c2=O)cc1OC", "survival": "64%"},
      {"smiles": "COc1cccc(NC(=O)C2CCN(c3ccc(Sc4ccc(C)cc4)nn3)CC2)c1", "survival": "49%"},
      {"smiles": "CCC(Oc1ccccc1)C(=O)Nc1nccs1", "note": "(stereo not given)", "survival": "79%"},
      {"smiles": "COC(=O)c1ccc(Cn2nnc3c(=O)[nH]c(C4CCCN(S(=O)(=O)c5ccccc5)C4)nc32)cc1", "note": "(stereo not given)", "survival": "99%"},
      {"smiles": "CCCCN(C)S(=O)(=O)c1cc(-c2cc(C)no2)ccc1C", "survival": "84%"},
      {"smiles": "Cc1ccc(C)c(OCCn2c(-c3ccc(Cl)cc3)nc3ccccc3c2=O)c1C", "survival": "73%"},
      {"smiles": "Cc1cc(C)cc(OCCSc2nc(-c3ccc(C(C)(C)C)cc3)nc3cc(=O)[nH]n23)c1", "survival": "83%"},
      {"smiles": "COc1ccc(N2CC(NC(=O)CCCc3ccccc3)CC2=O)cc1", "note": "(stereo not given)", "survival": "32% (active)"},
      {"smiles": "O=C(Nc1c(C(=O)N2CCN(c3ccccc3)CC2)oc2ccccc12)c1ccco1", "survival": "37% (active)"},
      {"smiles": "CCOc1cc(S(=O)(=O)N(C)C2CCCCC2)c(OCC)cc1-n1cnnn1", "survival": "99%"},
      {"smiles": "CSCCC(NS(=O)(=O)c1cccs1)C(=O)Nc1ccc(C)c(Cl)c1", "note": "(stereo not given)", "survival": "74%"},
      {"smiles": "O=C(c1ccccc1Cl)N(Cc1ccco1)Cc1cc2cc3c(cc2nc1Cl)OCO3", "survival": "103%"},
      {"smiles": "Cc1ccc(S(=O)(=O)c2nc(-c3cccs3)oc2SCc2ccc(F)cc2)cc1", "survival": "62%"},
      {"smiles": "Cc1ccc(Cl)cc1NC(=O)CSC1=Nc2ccccc2C2=NC(Cc3ccccc3)C(=O)N12", "note": "(stereo not given)", "survival": "71%"},
      {"smiles": "COc1cccc(NS(=O)(=O)c2ccc3c(c2)[C@H]2C=CC[C@H]2[C@@H](c2ccccc2Cl)N3)c1", "survival": "163%"},
      {"smiles": "CCc1cccc(NC(=O)Cn2c(C(=O)OC)cc3occc32)c1", "survival": "92%"},
      {"smiles": "COCCNC(=O)c1ccc(-n2c(-c3ccccc3)cc3c2CCCCC3)cc1", "survival": "110%"},
      {"smiles": "COC(=O)c1ccc(NC(=O)CSc2nc3cc4ccccc4cc3[nH]2)cc1", "survival": "65%"},
      {"smiles": "CCOc1ccc(-c2cc(C(=O)NCc3ccc(OCC)c(OC)c3)[nH]n2)cc1", "survival": "85%"},
      {"smiles": "COc1cccc(Cn2c(NCc3ccc(C)cc3)nc3c2c(=O)n(C)c(=O)n3C)c1", "survival": "79%"},
      {"smiles": "CC(C)Cc1nn2c(=O)cc(COC(=O)c3ccccc3NC(=O)c3ccccc3)nc2s1", "survival": "117%"},
      {"smiles": "Cc1cc(=O)[nH]c(Nc2nc3ccccc3[nH]2)n1", "survival": "71%"},
      {"smiles": "CCN(Cc1ccccc1)S(=O)(=O)c1ccc(F)c(C(=O)Nc2cc(C(F)(F)F)ccc2Cl)c1", "survival": "17% (active)"},
      {"smiles": "O=C(COc1ccc(Cl)cc1Cl)Nc1cccc2cccnc12", "survival": "79%"},
      {"smiles": "COc1cc(Cl)c(S(=O)(=O)NCCc2c(C)[nH]c3c(C)cccc23)cc1Cl", "survival": "57%"},
      {"smiles": "CCCCCn1c(NCc2ccc(OC)cc2)nc2ccccc21", "survival": "33% (active)"},
      {"smiles": "CC(C)(C)OC(=O)N1CC=C2C(C#N)=C(N)C(C#N)(C#N)C(c3ccc4c(c3)OCO4)C2C1", "note": "(stereo not given)", "survival": "35% (active)"},
      {"smiles": "Cc1cccc(NCc2nc3ccccc3n2CCOc2ccccc2C)c1", "survival": "3% (active)"},
      {"smiles": "Clc1ccccc1CNc1ncnc2c1nc1n2CCCC1", "survival": "97%"},
      {"smiles": "CCN(C(=O)CSc1nc2ccccc2n1CC(=O)Nc1cccc(C#N)c1)c1ccccc1", "survival": "122%"},
      {"smiles": "COc1ccc(-c2nc3cccc(C)n3c2NC(C)(C)C)cc1O", "survival": "109%"}
    ]}
  ]
}
